The campaign covered roughly 76,000 compounds. About 1,900 (2.5%) were called active. A call without a number means that no potency is given here. About 5% were inconclusive and are not listed. Calls follow the shape of the dose curve; as a rule, active = well fitted inhibition curve with a large enough effect; inconclusive = small, poorly fitted or top-dose-only effect; inactive = flat fitted curve, though single readings scatter. This excerpt belongs to a sample that is enriched for actives.
biological target: Luciferin 4-monooxygenase (Photinus pyralis) (UniProt P08659); test: Firefly luciferase inhibition profiling of diverse chemical library using quantitative high-throughput screening; also: nearly all actives have a fitted effect of over 65% in size; settings: purified P. pyralis luciferase, luminescence, biochemical; series mostly up to 172 µM
Sequence (P08659 whole entry, looked up): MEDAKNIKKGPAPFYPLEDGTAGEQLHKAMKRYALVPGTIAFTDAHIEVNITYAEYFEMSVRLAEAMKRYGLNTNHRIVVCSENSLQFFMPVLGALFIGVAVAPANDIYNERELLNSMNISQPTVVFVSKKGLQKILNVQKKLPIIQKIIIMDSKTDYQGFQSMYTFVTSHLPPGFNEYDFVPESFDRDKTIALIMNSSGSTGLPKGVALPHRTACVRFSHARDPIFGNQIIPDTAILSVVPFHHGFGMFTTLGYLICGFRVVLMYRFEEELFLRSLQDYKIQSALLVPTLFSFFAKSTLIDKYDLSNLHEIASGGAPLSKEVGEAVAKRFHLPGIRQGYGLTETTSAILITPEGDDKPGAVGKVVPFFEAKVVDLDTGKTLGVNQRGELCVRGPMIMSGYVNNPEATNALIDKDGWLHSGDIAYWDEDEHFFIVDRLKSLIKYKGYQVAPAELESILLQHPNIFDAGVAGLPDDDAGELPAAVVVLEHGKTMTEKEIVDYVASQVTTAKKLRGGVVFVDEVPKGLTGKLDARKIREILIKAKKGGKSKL
Source text: Firefly (Photinus pyralis) luciferase is one of the most commonly used transcriptional reporters for a number of reasons. It is considered one of the more dynamically responsive reporters - that is, responsive to changes in reporter transcription - as it requires no post-translational modifications and is enzymatically active directly after protein synthesis (Wood, 1998). Additionally, the half-life of the luciferase protein is short relative to other reporter-gene products (Wood, 1995). Whereas reporters with long half-lives potentially allow for increased signal due to accumulation of reporter-gene product, once accumulated in the cell, dynamic changes in reporter-gene expression may be difficult to detect(Fan and Wood, 2007; Almond et al., 2004). It has been shown that wild-type P. pyralis luciferase has a half-life of approximately four hours in mammalian cells (Thompson et al., 1991). Firefly luciferase reporter-gene assays are also generally considered one of the most sensitive assay types (Wood, 1995; Wood, 1998). Although light produced in a bioluminescence reaction is of lower intensity than that produced during fluorescence emission, this is offset by little to no background light inherent to luminescent assays. Thus the luciferase reporter can be expressed at much lower levels than fluorescent proteins while still providing robust signal. However, it was initially observed, in 1991, by Thompson et al., that compounds that resemble the substrates of firefly luciferase (FLuc) can act as competitive inhibitors of the enzyme, and that these compounds, upon interaction with luciferase in the cell, can actually stabilize the protein and increase its half-life. Accumulated intracellular FLuc protein can be measured as an increase in luminescence signal, upon addition of detection reagents (which contain high concentrations of FLuc substrates) commonly used in high-throughput screening. In cell-based reporter gene assays that use FLuc as the reporter gene to quantitate the potential influence of a given compound against the target biology, this apparent increase in luminescence can mistakenly be interpreted as identification of a compound that is active against the target of interest. FLuc inhibitory compounds that stabilize the FLuc protein will give an identical read-out, making it difficult to distinguish compounds that are active against the target from those active against FLuc. In summary, the results generated here constitutes a valuable resource for the scientific community and provides insight on identifying compounds with inhibitory activity for the commonly-used reporter, firefly luciferase. References: -Almond, B., Zdanovsky, A., Zdanovskaia, M., Ma, D., Stecha, P., Paguio, A., Garvin, D., and Wood, K. (2004). Introducing the Rapid Response Reporter Vectors. Promega Notes 87, 18-22. -Fan, F., and Wood, K.V. (2007). Bioluminescent assays for high-throughput screening. Assay Drug Dev Technol 5, 127-136. -Thompson, J.F., Hayes, L.S., and Lloyd, D.B. (1991). Modulation of firefly luciferase stability and impact on studies of gene regulation. Gene 103, 171-177. -Wood, K.V. (1998). The chemistry of bioluminescent reporter assays. Promega Notes 65, 14-20. -Wood, K.V. (1995). Marker proteins for gene expression. Curr Opin Biotechnol 6, 50-58.
Reagents: 50mM Tris acetate, pH 7.5; 10mM Mg acetate; 10uM D-luciferin (Sigma #L9504); 10uM ATP; 0.01% Tween-20; 0.05% BSA; 10nM P. pyralis luciferase (Sigma #L9506) Control compounds used were two known firefly luciferase inhibitors (compounds (2) and (5) in Auld et al., 2010), and DMSO. Assay Summary: Three microliters containing firefly luciferase substrates in buffer (final concentrations: 50mM Tris acetate, pH 7.5, 10mM Mg acetate, 0.01% Tween-20, 0.05% BSA, 10uM D-luciferin, and 10uM ATP) are dispensed into each well of a Greiner white, solid-bottom 1536-well format plate using a flying reagent dispenser (FRD). […]

Row | SMILES | Potency
1 | COc1ccc(C(=O)N2[C@H]3CC[C@@H]2c2cnc(-c4ccccc4)nc2C3)c(OC)c1 | inactive
2 | COc1ccc(C(=O)NC[C@H]2C[C@@H]3CCN2C[C@@H]3c2cc(-c3ccccc3)nn2C)cc1 | inactive
3 | Cc1ccc(C(=O)N2[C@H]3CC[C@@H]2c2cnc(-c4ccccc4)nc2C3)c(C)c1 | 20 µM (active)
4 | COc1cc2c(cc1OCc1ccncc1)NC(=O)C21CCN(c2ncc(F)cn2)CC1 | inactive
5 | C#C[C@H]1CN2CC[C@H]1C[C@@H]2COC(=O)Nc1cc(OC)cc(OC)c1 | inactive
6 | Cc1cccc(C(=O)N2[C@H]3CC[C@@H]2c2cnc(-c4ccccc4)nc2C3)c1 | inactive
7 | C=CCN(C)C[C@H]1CN2CC[C@H]1C[C@@H]2CNC(=O)Nc1cccc(SC)c1 | inactive
8 | COc1cccc(Nc2cc3c(cn2)CN(C)CCN3C)c1 | 39.8 µM (active)
9 | O=C(Nc1ccccc1)N1C[C@@H]2C[C@H](C1)c1c(-c3ccc(Cl)cc3)ccc(=O)n1C2 | inactive
10 | Cc1ccc(C(=O)NC[C@H]2C[C@@H]3CCN2C[C@@H]3c2cc(-c3ccco3)nc(C)n2)cc1 | inactive
